Data published in PubChem BioAssay (NCATS).
Results filed as inconclusive are left out. A call without a number means that no potency is given here. Activity calls are given as the source filed them. Unless noted, the call rests on the fitted dose curve; in most records, active means well fitted curve in the direction sought with a large enough effect; inconclusive means small, poorly fitted or top-dose-only effect, or another doubt; inactive means no such curve, though single readings can be large; an effect the other way counts as inactive or inconclusive.

Assays:
[1] = Validation screen for small molecules that induce DNA re-replication in SW480 colon adenocarcinoma cells (AID 504364)
In short: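 Cells are treated 48 hr with test compound, stained 40 min with Hoechst at 37 C, and scanned for nuclear fluorescence; compounds inducing re-replication increase nuclei with elevated intensity.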

[2] = molecular target: Peptidyl-prolyl cis-trans isomerase NIMA-interacting 1 (Homo sapiens) (UniProt Q13526); experiment: qHTS Validation Assay to Find Inhibitors of Pin1 (AID 504536; active means well fitted inhibition curve with a large enough effect in the polarisation, with a control signal flat, not every such curve was filed as active; the % refers to the polarisation)
Peptidyl-prolyl cis-trans isomerase NIMA-interacting 1 (Homo sapiens), sequence (Q13526 whole entry, looked up): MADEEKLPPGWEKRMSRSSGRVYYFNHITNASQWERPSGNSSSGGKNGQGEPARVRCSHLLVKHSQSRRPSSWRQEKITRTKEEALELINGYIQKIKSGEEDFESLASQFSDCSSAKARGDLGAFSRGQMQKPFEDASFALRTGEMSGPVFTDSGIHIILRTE
In short: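 Fluorescence polarization competition: compounds (titration) displace HiFluor-488-labeled Pin1-1b peptide from Pin1 (0.3 uM final) in pH 7.5 HEPES buffer with DTT, 10 min at room temperature; %Activity normalized to no-enzyme wells, curves fitted.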

[3] = molecular target: Phosphoglycerate kinase, glycosomal (Trypanosoma brucei brucei) (UniProt P07378); experiment: qHTS Validation Assay to Find Inhibitors of Phosphoglycerate Kinase (AID 504547)
Phosphoglycerate kinase, glycosomal (Trypanosoma brucei brucei), sequence (P07378 whole entry, looked up): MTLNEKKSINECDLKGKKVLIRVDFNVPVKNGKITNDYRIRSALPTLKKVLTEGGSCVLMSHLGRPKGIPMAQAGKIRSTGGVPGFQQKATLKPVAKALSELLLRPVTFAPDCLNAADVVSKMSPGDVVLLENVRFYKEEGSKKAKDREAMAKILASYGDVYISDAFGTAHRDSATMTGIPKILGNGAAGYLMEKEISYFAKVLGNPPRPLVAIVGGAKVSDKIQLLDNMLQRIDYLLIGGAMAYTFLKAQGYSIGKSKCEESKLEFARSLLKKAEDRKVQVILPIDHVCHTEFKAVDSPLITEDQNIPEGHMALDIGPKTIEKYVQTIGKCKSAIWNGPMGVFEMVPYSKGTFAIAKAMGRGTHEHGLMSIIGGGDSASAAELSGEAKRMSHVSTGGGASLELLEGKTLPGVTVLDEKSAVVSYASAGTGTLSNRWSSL
In short: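 Inhibition of the enzyme is judged by a Kinase-Glo Plus luminescent signal following a one-hour incubation at room temperature. Because 1,3-BPG is unstable, it is made in situ by GAPDH at 100nM final; no-PGK wells define the baseline.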

[4] = molecular target: phosphoglycerate mutase (Leishmania major) (UniProt Q4Q090); experiment: qHTS Validation Assay to Find Inhibitors of Phosphoglycerate Mutase (AID 504548);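 further: end-point luminescence from Kinase-GloPlus after the PGAM reaction; series mostly up to about 58 µM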
phosphoglycerate mutase (Leishmania major), sequence (Q4Q090 1-553): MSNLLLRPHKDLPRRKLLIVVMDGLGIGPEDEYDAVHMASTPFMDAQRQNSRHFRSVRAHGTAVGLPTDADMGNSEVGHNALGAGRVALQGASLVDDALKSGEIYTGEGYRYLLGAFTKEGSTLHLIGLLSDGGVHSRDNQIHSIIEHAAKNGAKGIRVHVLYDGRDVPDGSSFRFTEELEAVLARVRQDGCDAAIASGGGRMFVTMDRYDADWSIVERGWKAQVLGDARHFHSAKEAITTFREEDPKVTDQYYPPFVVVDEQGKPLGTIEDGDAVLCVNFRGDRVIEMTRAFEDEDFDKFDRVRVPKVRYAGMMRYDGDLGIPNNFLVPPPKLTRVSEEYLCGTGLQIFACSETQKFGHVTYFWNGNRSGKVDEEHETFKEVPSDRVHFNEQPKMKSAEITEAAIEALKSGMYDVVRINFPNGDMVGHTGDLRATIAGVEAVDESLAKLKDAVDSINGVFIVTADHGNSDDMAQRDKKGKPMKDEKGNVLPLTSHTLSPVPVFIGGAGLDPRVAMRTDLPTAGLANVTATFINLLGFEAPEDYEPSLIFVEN
In short: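 L. major PGAM (1.25nM final) was added to substrate buffer and pinned compound, incubated 45 minutes at room temperature, then Kinase-GloPlus added; luminescence read after 10 minutes. Buffer: 100 mM TEA pH 7.6, 5 mM MgCl2, 0.01% Tween-20.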

[5] = Inducers of the Endoplasmic Reticulum Stress Response (ERSR) in human glioma: Validation (AID 504836); further: potency means the concentration at half of the fitted maximal effect
In short: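 ERSR induction read as luciferase luminescence (Bright-Glo, 10 min at room temperature) in stably transfected human U87-MG glioma cells exposed to compounds for 16 h, using GRP78 as sensor.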

[6] = molecular target: Ubiquitin carboxyl-terminal hydrolase 1 (Homo sapiens) (UniProt O94782); experiment: Inhibitors of USP1/UAF1: Pilot qHTS (AID 504865);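 further: rhodamine fluorescence freed from ubiquitin-rhodamine substrate followed over time; top concentration of the series differs between compounds; nearly all actives have a fitted effect of over 35% in size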
Ubiquitin carboxyl-terminal hydrolase 1 (Homo sapiens), sequence (O94782 whole entry, looked up): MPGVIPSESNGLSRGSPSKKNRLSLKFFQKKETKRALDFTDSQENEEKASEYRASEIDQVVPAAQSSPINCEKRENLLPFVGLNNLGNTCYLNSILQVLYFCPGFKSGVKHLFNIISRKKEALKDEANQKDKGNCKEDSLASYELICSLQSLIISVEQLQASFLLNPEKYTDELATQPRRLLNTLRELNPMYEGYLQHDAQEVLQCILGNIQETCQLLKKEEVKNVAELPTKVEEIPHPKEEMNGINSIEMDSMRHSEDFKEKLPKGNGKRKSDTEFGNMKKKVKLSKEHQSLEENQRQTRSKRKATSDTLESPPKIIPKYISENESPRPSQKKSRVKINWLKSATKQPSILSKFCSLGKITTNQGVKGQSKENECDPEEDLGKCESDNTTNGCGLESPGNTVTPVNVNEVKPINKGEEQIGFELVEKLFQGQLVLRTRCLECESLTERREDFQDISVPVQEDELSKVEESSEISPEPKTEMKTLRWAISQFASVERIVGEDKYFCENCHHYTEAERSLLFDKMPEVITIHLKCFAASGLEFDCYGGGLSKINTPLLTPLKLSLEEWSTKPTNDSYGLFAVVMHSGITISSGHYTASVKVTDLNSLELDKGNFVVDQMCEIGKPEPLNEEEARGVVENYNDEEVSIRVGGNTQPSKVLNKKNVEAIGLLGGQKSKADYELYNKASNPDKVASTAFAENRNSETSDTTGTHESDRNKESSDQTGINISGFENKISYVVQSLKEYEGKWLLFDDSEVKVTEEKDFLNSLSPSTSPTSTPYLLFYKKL
In short: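 Deubiquitinase activity followed as kinetic rhodamine fluorescence release from 150 nM Ub-Rho. 1 nM USP1/UAF1 with compound, after 15 min room-temperature preincubation, in HEPES pH 7.8 buffer containing TCEP, EDTA, BSA and Tween-20.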

[7] = qHTS for Inhibitors of ATXN expression: Validation of Cytotoxic Assay (AID 588349);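 further: cells exposed to compound for 72 hr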
In short: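 HEK293, compound dose series, 72 hr / 37 degrees C; viability via CellTiter Glo (intracellular ATP).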

[8] = qHTS for Inhibitors of ATXN expression: Validation (AID 588378); further: nearly all actives have a fitted effect of over 75% in size; further: potency means the concentration at half of the fitted maximal effect
In short: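 Luciferase luminescence (Bright-Glo) from an ATXN2-FFLuc HEK293 line after 24 h compound exposure at 37 °C, preceded by a CellTiter-Fluor fluorescence viability read. Serial dilutions of a reference ATXN2 inhibitor and a luciferase inhibitor served as controls.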

[9] = molecular target: DNA dC->dU-editing enzyme APOBEC-3G (Homo sapiens) (UniProt Q9HC16); experiment: qHTS for inhibitors of Vif-A3G interactions: Validation (AID 588379)
DNA dC->dU-editing enzyme APOBEC-3G (Homo sapiens), sequence (Q9HC16 whole entry, looked up): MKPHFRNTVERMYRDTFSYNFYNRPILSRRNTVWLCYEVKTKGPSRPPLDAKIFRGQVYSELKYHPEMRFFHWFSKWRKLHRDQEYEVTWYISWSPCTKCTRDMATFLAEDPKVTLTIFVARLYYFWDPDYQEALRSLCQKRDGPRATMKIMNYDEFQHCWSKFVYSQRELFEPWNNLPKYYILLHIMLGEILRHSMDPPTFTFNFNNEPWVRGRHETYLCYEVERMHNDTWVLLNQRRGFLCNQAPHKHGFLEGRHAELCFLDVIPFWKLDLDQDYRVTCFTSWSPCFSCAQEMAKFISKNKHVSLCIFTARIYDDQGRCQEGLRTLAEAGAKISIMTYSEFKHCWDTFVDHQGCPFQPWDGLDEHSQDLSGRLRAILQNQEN
In short: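 HeLa cells stably expressing Vif and A3G-eYFP, 700 cells/well, incubated overnight at 37 deg C, then exposed to compound overnight at 37 deg C. Inhibition of Vif-mediated degradation read as increased yellow fluorescence (Ex 488/Em 500-530) by laser-scanning cytometry.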

SMILES	outcome [1]	outcome [2]	outcome [3]	outcome [4]	Potency [5]	Potency [6]	outcome [7]	Potency [8]	outcome [9]
O=C(O)CC[N+](=O)[O-]	inactive	inactive	inactive	inactive	inactive	inactive	inactive	inactive	–
NC(=O)CN1CC(O)CC1=O (centres undefined)	inactive	inactive	inactive	inactive	inactive	inactive	inactive	inactive	–
NCc1cc(=O)[nH]o1	inactive	inactive	inactive	inactive	inactive	inactive	inactive	inactive	inactive
CC(Cc1ccc(O)cc1)NCC(O)c1cc(O)cc(O)c1 (centres undefined)	inactive	inactive	inactive	inactive	inactive	inactive	inactive	inactive	–
C[C@]12CCC3C(CC[C@H]4C[C@H](O)CC[C@]34C)C1CC[C@@H]2C(=O)CO (some centres undefined)	inactive	inactive	inactive	inactive	inactive	inactive	inactive	inactive	–
CS(=N)(=O)CC[C@H](N)C(=O)O (some centres undefined)	inactive	inactive	inactive	inactive	inactive	inactive	inactive	inactive	–
CCCCc1ccc(C(=O)O)nc1	inactive	inactive	inactive	inactive	inactive	inactive	inactive	inactive	inactive
NC1CCc2cc(O)c(O)cc2C1 (centres undefined)	inactive	inactive	inactive	inactive	inactive	inactive	inactive	inactive	–
CC(C)Oc1cccnc1N(C)C1CCN(Cc2ccccc2)CC1	inactive	inactive	inactive	inactive	inactive	inactive	inactive	inactive	–
O=C(O)[C@@H]1CCN1	inactive	inactive	inactive	inactive	inactive	inactive	inactive	inactive	–
Cn1cnc(CCN)c1	inactive	inactive	inactive	inactive	inactive	inactive	inactive	inactive	–
C[C@@H]1O[C@H](C[N+](C)(C)C)C[C@H]1O	inactive	inactive	inactive	inactive	inactive	inactive	inactive	inactive	–
CC1=NN=C(c2ccc(N)cc2)c2cc3c(cc2C1)OCO3	inactive	inactive	inactive	inactive	inactive	inactive	inactive	inactive	inactive
C[N+]1(C)C2CCC1CC(OC(=O)C(CO)c1ccccc1)C2 (centres undefined)	inactive	inactive	inactive	inactive	inactive	inactive	inactive	inactive	–
NC(CCP(=O)(O)O)C(=O)O (centres undefined)	inactive	inactive	inactive	inactive	inactive	inactive	inactive	inactive	–
O=C(O)Cc1cnc[nH]1	inactive	inactive	inactive	inactive	inactive	inactive	inactive	inactive	–
CN[C@@H](C)[C@H](O)c1ccccc1	inactive	–	–	–	–	–	–	–	–
NC(N)=NOCCC(N)C(=O)O (centres undefined)	inactive	inactive	inactive	inactive	inactive	inactive	inactive	inactive	–
CCCN(CCC)C1CCc2ccc(O)cc2C1 (centres undefined)	inactive	inactive	inactive	inactive	inactive	inactive	inactive	inactive	–
c1ccc2sc(C3(N4CCCCC4)CCCCC3)cc2c1	inactive	inactive	inactive	inactive	inactive	inactive	inactive	inactive	inactive
c1ccc(CCCN2CCN(CCOC(c3ccccc3)c3ccccc3)CC2)cc1	–	inactive	inactive	inactive	inactive	inactive	–	–	inactive
S=C(NC1CCCCC1)N1CCC(c2cnc[nH]2)CC1	inactive	inactive	inactive	inactive	inactive	inactive	inactive	inactive	inactive
C=CCN1CC[C@]23CCCCC2[C@H]1Cc1ccc(O)cc13 (some centres undefined)	inactive	inactive	inactive	inactive	inactive	inactive	–	inactive	–
Cc1nc(-c2ccc(-c3ccc(C(=O)N4CCc5cc6c(cc54)C4(CCN(C)CC4)CO6)cc3)c(C)c2)no1	inactive	–	–	–	–	–	–	–	inactive
c1ccc(C2(c3ccccc3)CC2C2=NCCN2)cc1 (centres undefined)	–	inactive	inactive	inactive	inactive	inactive	inactive	–	–
NCCc1c[nH]c2ccc(O)cc12	inactive	inactive	inactive	inactive	inactive	inactive	inactive	inactive	inactive
CNCCc1ccc(O)c(O)c1	–	inactive	–	–	inactive	inactive	–	–	–

SMILES	outcome [1]	outcome [2]	outcome [3]	outcome [4]	Potency [5]	Potency [6]	outcome [7]	Potency [8]	outcome [9]
O=C(N[C@H]1CN2CCC1CC2)c1ccc(Cl)cc1	–	inactive	inactive	inactive	inactive	inactive	inactive	inactive	–
COc1ccc2c(c[n+](C)c3c4cc5c(cc4ccc23)OCO5)c1OC	–	inactive	inactive	–	inactive	inactive	–	–	–
C#CCOC(=O)C1=CCCN(C)C1	inactive	inactive	inactive	inactive	inactive	inactive	inactive	inactive	inactive
NC(=NCCC[C@H](N)C(=O)O)N[N+](=O)[O-]	inactive	inactive	inactive	inactive	inactive	inactive	inactive	inactive	inactive
CCN(CC)CCNC(=O)c1ccc(NC(C)=O)cc1	–	–	–	–	inactive	–	–	–	–
CC[C@@]1(O)C(=O)OCc2c1cc1n(c2=O)Cc2cc3ccccc3nc2-1	inactive	inactive	inactive	inactive	inactive	inactive	–	inactive	inactive
CCN1CCc2nc(N)oc2CC1	–	–	–	–	inactive	–	–	–	–
Oc1ccc2c3c1O[C@H]1c4[nH]c5c(c4C[C@@]4(O)[C@@H](C2)N(CC2CC2)CC[C@]314)C[C@@]1(O)[C@H]2Cc3ccc(O)c4c3[C@@]1(CCN2CC1CC1)[C@H]5O4	inactive	inactive	inactive	inactive	inactive	inactive	–	inactive	–
C[C@@H](N)Cc1cnc[nH]1	inactive	inactive	inactive	inactive	inactive	inactive	inactive	inactive	inactive
CN[C@@H]1C[C@@H](c2ccc(Cl)c(Cl)c2)c2ccccc21	inactive	inactive	inactive	inactive	inactive	inactive	–	20 µM (active)	–
CC(=O)[C@H]1CCC2C3CC[C@H]4C[C@H](O)CC[C@]4(C)C3CC[C@@]21C (some centres undefined)	inactive	–	inactive	inactive	inactive	inactive	inactive	inactive	–
Cc1c(C(=O)c2cccc3ccccc23)c2cccc3c2n1[C@H](CN1CCOCC1)CO3	inactive	–	inactive	inactive	–	–	–	15.8 µM (active)	–
CC[C@@H](C(N)=O)N1CCCC1=O	–	inactive	inactive	inactive	inactive	inactive	inactive	inactive	–
CCCN(CCC)[C@@H]1CCc2ccc(O)cc2C1	inactive	inactive	inactive	inactive	inactive	inactive	inactive	inactive	inactive
C[N+](C)(C)CC(=O)O	inactive	–	–	–	inactive	inactive	–	–	–
CC(=O)NCCc1c[nH]c2ccccc12	inactive	inactive	inactive	inactive	inactive	inactive	inactive	inactive	inactive
CNCCc1c[nH]c2ccc(O)cc12	inactive	inactive	inactive	inactive	inactive	inactive	inactive	inactive	inactive
COC(=O)[C@@H](N)CCCN=C(N)N[N+](=O)[O-]	–	inactive	inactive	inactive	inactive	inactive	inactive	inactive	inactive
O=C1CCCN1CC#CCN1CCCC1	inactive	inactive	inactive	inactive	inactive	inactive	inactive	inactive	inactive
CCCN1CCC[C@H](c2cccc(O)c2)C1	inactive	–	inactive	inactive	inactive	inactive	inactive	inactive	–
Cc1nccc2c1[nH]c1ccccc12	inactive	inactive	inactive	inactive	inactive	inactive	inactive	inactive	inactive
C/C=C(/C)C(=O)O[C@H]1C(C)=C2[C@H]([C@@H]1OC(=O)CCCCCCC)[C@@](C)(OC(C)=O)C[C@H](OC(=O)CCC)[C@@]1(O)[C@H]2OC(=O)[C@@]1(C)O	–	–	inactive	inactive	0.0165 µM (active)	–	–	–	–
COc1cc2c(cc1O)CC[C@@H]1[C@@H]2CC[C@]2(C)[C@@H](O)CC[C@@H]12	–	–	–	–	inactive	–	–	–	–
NC(CO)C(=O)NNCc1ccc(O)c(O)c1O (centres undefined)	–	–	–	–	inactive	–	–	–	–
CN1C(=O)CC[C@H]1c1cccnc1	–	–	–	–	inactive	–	–	–	–
C[N+]1(C)C2CC(OC(=O)[C@H](CO)c3ccccc3)CC1C1OC12 (some centres undefined)	–	–	–	–	–	–	–	inactive	–
